{"source": "PubChem BioAssay (NCATS)", "key": {"[1]": {"assay": "qHTS for Inhibitors of the Functional Ribonucleoprotein Complex (vRNP) of Lassa (LASV) Arenavirus: Viability assay - alamar blue signal for LASV Primary Screen (AID 1347083; calls by dose curve; tested in HEK293 reporter line; note: nearly all actives have a fitted effect of over 80% in size; note: potency is the fitted concentration of half-maximal effect)"}, "[2]": {"assay": "qHTS for Inhibitors of the Functional Ribonucleoprotein Complex (vRNP) of Lymphocytic Choriomeningitis Arenaviruses (LCMV): Viability assay - alamar blue signal for LCMV Primary Screen (AID 1347085; calls by dose curve; tested in HEK293 reporter line; note: nearly all actives have a fitted effect of over 80% in size; note: potency is the fitted concentration of half-maximal effect)"}, "[3]": {"target": "Nucleoprotein (Lymphocytic choriomeningitis virus (strain Armstrong)) (UniProt P09992)", "sequence (P09992 whole entry, looked up)": "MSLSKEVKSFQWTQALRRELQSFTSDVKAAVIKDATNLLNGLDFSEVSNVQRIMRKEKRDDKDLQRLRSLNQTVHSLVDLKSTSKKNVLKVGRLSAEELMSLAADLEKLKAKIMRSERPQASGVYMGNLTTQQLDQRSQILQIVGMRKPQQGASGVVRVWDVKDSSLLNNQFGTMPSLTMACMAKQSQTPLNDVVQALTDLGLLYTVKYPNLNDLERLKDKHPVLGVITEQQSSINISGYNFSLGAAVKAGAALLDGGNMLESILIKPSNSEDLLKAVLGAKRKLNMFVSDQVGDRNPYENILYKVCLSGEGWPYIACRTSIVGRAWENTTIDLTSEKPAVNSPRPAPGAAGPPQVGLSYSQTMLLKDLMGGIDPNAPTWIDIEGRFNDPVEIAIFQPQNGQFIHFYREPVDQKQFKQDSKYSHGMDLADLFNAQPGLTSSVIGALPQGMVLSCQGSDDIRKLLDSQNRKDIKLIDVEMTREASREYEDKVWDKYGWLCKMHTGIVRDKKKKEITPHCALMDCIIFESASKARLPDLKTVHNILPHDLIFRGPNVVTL", "assay": "qHTS for Inhibitors of the Functional Ribonucleoprotein Complex (vRNP) of Lymphocytic Choriomeningitis Arenaviruses (LCMV): LCMV Primary Screen - GLuc reporter signal (AID 1347086); note: nearly all actives have a fitted effect of over 70% in size; note: potency is the fitted concentration of half-maximal effect"}, "[4]": {"assay": "qHTS for Inhibitors of the Functional Ribonucleoprotein Complex (vRNP) of Lassa (LASV) Arenavirus: LASV Primary Screen - GLuc reporter signal (AID 1347082; calls by dose curve; tested in HEK293 reporter line; note: series mostly up to about 57 µM; nearly all actives have a fitted effect of over 60% in size)"}}, "note": "“And” between values parts separate entries of the source, which are not always exact repeats. Identical values can stand only once. Records with an inconclusive call do not appear. A call without a number means that no potency is given here. The source made the active and inactive calls. Unless noted, calls come from the whole dose curve.", "data": [{"smiles": "O=C1Cc2cc(CCN3CCN(c4nsc5ccccc45)CC3)c(Cl)cc2N1", "values": [{"measurement": "Potency", "setting": "[1]", "result": "inactive"}, {"measurement": "Potency", "setting": "[2]", "result": "inactive"}, {"measurement": "Potency", "setting": "[3]", "result": "inactive"}]}, {"smiles": "COC(=O)C1=C(C)NC(C)=C(C(=O)OCC(C)C)C1c1ccccc1[N+](=O)[O-]", "note": "(stereo unspecified)", "values": [{"measurement": "Potency", "setting": "[4]", "result": "inactive"}, {"measurement": "Potency", "setting": "[2]", "result": "inactive"}, {"measurement": "Potency", "setting": "[3]", "result": "inactive"}]}, {"smiles": "Cc1ccc(-n2nc(C(C)(C)C)cc2NC(=O)Nc2ccc(OCCN3CCOCC3)c3ccccc23)cc1", "values": [{"measurement": "Potency", "setting": "[4]", "result": "inactive"}, {"measurement": "Potency", "setting": "[3]", "result": "inactive"}]}, {"smiles": "O=C1c2c(O)ccc(O)c2C(=O)c2c(NCCNCCO)ccc(NCCNCCO)c21", "values": [{"measurement": "Potency", "setting": "[1]", "result": "685 nM (active) and 891 nM (active) and 1.78 µM (active)"}, {"measurement": "Potency", "setting": "[2]", "result": "1.37 µM (active) and 1.26 µM (active)"}, {"measurement": "Potency", "setting": "[3]", "result": "4320 nM (active)"}]}, {"smiles": "CC(C)n1c(C=C[C@H](O)C[C@H](O)CC(=O)O)c(-c2ccc(F)cc2)c2ccccc21", "values": [{"measurement": "Potency", "setting": "[1]", "result": "2.43 µM (active)"}, {"measurement": "Potency", "setting": "[2]", "result": "7.69 µM (active)"}, {"measurement": "Potency", "setting": "[3]", "result": "21700 nM (active)"}]}, {"smiles": "CS(=O)(=O)CCNCc1ccc(-c2ccc3ncnc(Nc4ccc(OCc5cccc(F)c5)c(Cl)c4)c3c2)o1", "values": [{"measurement": "Potency", "setting": "[1]", "result": "0.432 µM (active)"}, {"measurement": "Potency", "setting": "[2]", "result": "0.137 µM (active)"}, {"measurement": "Potency", "setting": "[3]", "result": "769 nM (active)"}]}, {"smiles": "CCC1=C[C@@H]2CN(C1)Cc1c([nH]c3ccccc13)[C@@](C(=O)OC)(c1cc3c(cc1OC)N(C)[C@H]1[C@@](O)(C(=O)OC)[C@H](OC(C)=O)[C@]4(CC)C=CCN5CC[C@]31[C@@H]54)C2", "values": [{"measurement": "Potency", "setting": "[1]", "result": "inactive"}, {"measurement": "Potency", "setting": "[2]", "result": "inactive"}, {"measurement": "Potency", "setting": "[3]", "result": "inactive"}]}, {"smiles": "C#C[C@]1(O)CC[C@H]2[C@@H]3CCC4=Cc5oncc5C[C@]4(C)[C@H]3CC[C@@]21C", "values": [{"measurement": "Potency", "setting": "[4]", "result": "inactive"}, {"measurement": "Potency", "setting": "[2]", "result": "inactive"}, {"measurement": "Potency", "setting": "[3]", "result": "inactive"}]}, {"smiles": "Nc1ccn([C@@H]2O[C@H](CO)[C@@H](O)C2(F)F)c(=O)n1", "values": [{"measurement": "Potency", "setting": "[4]", "result": "inactive"}, {"measurement": "Potency", "setting": "[3]", "result": "inactive"}]}, {"smiles": "Cc1nc(Nc2ncc(C(=O)Nc3c(C)cccc3Cl)s2)cc(N2CCN(CCO)CC2)n1", "values": [{"measurement": "Potency", "setting": "[2]", "result": "inactive"}, {"measurement": "Potency", "setting": "[3]", "result": "inactive"}]}, {"smiles": "NC1[C@H]2CN(c3nc4c(cc3F)c(=O)c(C(=O)O)cn4-c3ccc(F)cc3F)C[C@@H]12", "note": "(stereo partly specified)", "values": [{"measurement": "Potency", "setting": "[4]", "result": "inactive"}, {"measurement": "Potency", "setting": "[3]", "result": "inactive"}]}, {"smiles": "O=C(c1ccccc1)c1ccc2n1CCC2C(=O)O", "note": "(stereo unspecified)", "values": [{"measurement": "Potency", "setting": "[4]", "result": "inactive"}, {"measurement": "Potency", "setting": "[2]", "result": "inactive"}, {"measurement": "Potency", "setting": "[3]", "result": "inactive"}]}, {"smiles": "CC(=O)N(O)CCCCCNC(=O)CCC(=O)N(O)CCCCCNC(=O)CCC(=O)N(O)CCCCCN", "values": [{"measurement": "Potency", "setting": "[4]", "result": "inactive"}, {"measurement": "Potency", "setting": "[2]", "result": "inactive"}, {"measurement": "Potency", "setting": "[3]", "result": "inactive"}]}, {"smiles": "COc1cc(Nc2c(C#N)cnc3cc(OCCCN4CCN(C)CC4)c(OC)cc23)c(Cl)cc1Cl", "values": [{"measurement": "Potency", "setting": "[1]", "result": "1.09 µM (active)"}, {"measurement": "Potency", "setting": "[3]", "result": "inactive"}]}, {"smiles": "CS(=O)c1ccc(-c2nc(-c3ccc(F)cc3)c(-c3ccncc3)[nH]2)cc1", "note": "(stereo unspecified)", "values": [{"measurement": "Potency", "setting": "[4]", "result": "inactive"}, {"measurement": "Potency", "setting": "[2]", "result": "inactive"}, {"measurement": "Potency", "setting": "[3]", "result": "inactive"}]}, {"smiles": "CNS(=O)(=O)CCc1ccc2[nH]cc(C3CCN(C)CC3)c2c1", "values": [{"measurement": "Potency", "setting": "[4]", "result": "inactive"}, {"measurement": "Potency", "setting": "[3]", "result": "inactive"}]}, {"smiles": "Nc1nc2c(ncn2COC(CO)CO)c(=O)[nH]1", "values": [{"measurement": "Potency", "setting": "[4]", "result": "inactive"}, {"measurement": "Potency", "setting": "[3]", "result": "inactive"}]}, {"smiles": "CC1=C(/C=C/C(C)=C/C=C/C(C)=C/C(=O)Nc2ccc(O)cc2)C(C)(C)CCC1", "values": [{"measurement": "Potency", "setting": "[3]", "result": "8910 nM (active)"}]}, {"smiles": "CCc1nn(CCCN2CCN(c3cccc(Cl)c3)CC2)c(=O)n1CCOc1ccccc1", "values": [{"measurement": "Potency", "setting": "[2]", "result": "inactive"}]}]}
